# In the library only some 1.4% were active in any assay of this set; here they are far more common.
# PrP UTR inh = inhibition of PrP 5' UTR reporter expression | AID 488862, 2010 | actives 0.35% (n = 340,000) | inhibition, % (concentration not given with the values) | cell-based PrP 5' UTR mRNA reporter, plate reader; in the data active = inhibition above about 52%; note: 0 = median of the neutral control wells
# PrPC TRFRET = inhibitors of human cell surface prion protein PrPC, primary screen, cell-based, TR-FRET; actives 0.43% (n = 370,000); Major prion protein (Homo sapiens), P04156; inhibition, % at 13.8 µM; TR-FRET read-out; AID 720596, 2013; in the data active = inhibition above about 24%; note: 0% = median of the test wells and 100% = reference compound wells
# SSB-PriA inh = inhibitors of Klebsiella pneumoniae PriA binding to SSB C-terminal tail, primary screen, biochemical, AlphaScreen | AID 1272365, 2023 | inhibition, % at 33 µM | actives 0.6% (n = 430,000) | PriA–SSB C-terminal tail interaction (Klebsiella pneumoniae) | AlphaScreen SSBct-PriA binding, biotinylated peptide; in the data active = inhibition mostly above about 37%, no sharp cut-off; inactive = mostly below about 20%;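 note: plate controls were negative control peptide for no effect and reference peptide for full effect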
# BH1578 lux ind = inducers of Vibrio cholerae quorum light production without autoinducers, primary screen, BH1578 luxS cqsA deficient, single point; V. cholerae BH1578 lux reporter, luminescence, 6 h; activation, % at 18.7 µM; actives 0.16% (n = 350,000); AID 588436, 2011; in the data active = activation mostly above about 9.7%, no sharp cut-off
# FadD28 binding = inhibitors of FadD28 bisubstrate probe binding, primary screen, biochemical, fluorescence polarization, single point; inhibition, % at 12.5 µM; actives 0.22% (n = 360,000); AID 588549, 2011; in the data active = inhibition above about 8.5%, passing the limit was not always enough
# An asterisk follows results filed as active; i = inactive; · = not tested or not shown; + = active, no number; ! = repeats disagree.
SMILES,PrP UTR inh,PrPC TRFRET,SSB-PriA inh,BH1578 lux ind,FadD28 binding
O=C1CCCN1c1ccc(S(=O)(=O)NCCOc2ccccc2)cc1,-1.9,2.2,-10.3,i,-4.2
COc1ccc(N2CCN(c3ncnc4scc(-c5ccccc5)c34)CC2)cc1,-13.8,-6.2,46.1*,i,0.0
FC(F)C(F)(F)Oc1cccc(Nc2nccn3c(-c4ccc5ccccc5c4)cnc23)c1,·,9.7,·,i,1.1
COc1cc(C(=O)Oc2c(CN3CCOCC3)cc(Cl)c3cccnc23)cc(OC)c1OC,25.4,·,87.0*,-0.3,-0.9
C#CCn1c(=NC(=O)c2cc(C)no2)sc2cccc(F)c21,·,·,9.0,·,·
CCc1ccnc(C(=O)Nc2nnc(CC)s2)c1,·,·,102.5*,·,·
CC(=O)Nc1ccc(S(=O)(=O)Nc2cc3c(cc2C(C)=O)OCO3)cc1,1.5,4.5,1.3,i,1.9
CC(C)(C)c1csc(NC(=O)Cn2c(=O)oc3ccccc32)n1,-19.0,20.8,-13.6,-1.5,11.1*
C=CCn1c(SCC(=O)Nc2ccccc2C(=O)OCC)nc2c([nH]c3ccccc32)c1=O,·,·,-21.0,·,·
COc1ccc(-c2cc3c(=O)n(CC(=O)N4CCN(C)CC4)ncn3n2)cc1,-19.5,6.1,101.2*,-0.2,-1.2
CCCN1CCCc2cc(CCNC(=O)C(=O)Nc3ccc(OC)cc3OC)ccc21,·,·,36.0,·,·
Nc1ccc(/C=C/c2ccccc2)cc1,·,·,40.0*,·,·
CNC(=O)CSc1ncc(CO)n1Cc1ccccc1,·,·,-10.0,·,·
COc1cc2c(cc1OC)-c1c(OC)c(OC)cc3c1[C@H](C2)N(C)CC3,10.6,-45.5,73.2*,-10.0,0.4
CCCNS(=O)(=O)c1ccc(NC(=O)Cc2cccs2)cc1,-16.2,-0.3,-12.3,·,-3.1
COC(=O)c1ccccc1C(=O)N(Cc1ccccn1)c1nc2c(OC)ccc(C)c2s1,·,·,23.0,·,·
COc1ccc(-c2cc(-c3ccccc3)nc(SCC(=O)NCc3ccco3)c2C#N)cc1,·,·,-12.0,·,·
C(=NNc1ccccn1)c1c[nH]c2ccccc12,·,·,14.7,·,·
N#Cc1c(-c2ccccc2)nc(SCC(=O)Nc2ccccc2F)[nH]c1=O,-6.5,15.2,-0.9,i,-3.6
O=C(NC(=S)Nc1cc([N+](=O)[O-])ccc1O)c1cccnc1,55.5*,-12.7,-11.2,i,-3.7
CCCN1CCCc2cc(CCNS(=O)(=O)c3cc(OC)ccc3OC)ccc21,·,·,43.0*,·,·
Cc1cccc2sc(N(CCCN(C)C)C(=O)c3nc4ccccc4s3)nc12,-22.4,-0.5,51.0*,-0.4,-3.8
CC(CC(=O)Nc1nc(-c2ccccn2)cs1)NC(=O)c1ccccc1 (stereo unspecified),·,·,74.8*,·,·
Cc1ccc(C)c(-c2nnc(NC(=O)c3c(F)cccc3F)o2)c1,·,·,2.0,·,·
O=C(Nc1ncc([N+](=O)[O-])s1)c1ccc2c(c1)OCO2,68.9*,-15.3,1.3,-0.1,-1.2
SMILES,PrP UTR inh,PrPC TRFRET,SSB-PriA inh,BH1578 lux ind,FadD28 binding
O=C(C[C@H]1C/C=C/CC[C@@H](Cc2ccc(F)cc2)C(=O)OC[C@H]2CCCN2C1=O)N[C@@H](CO)Cc1ccccc1,·,·,9.8,·,·
CC1CCN(c2ccc3nnc(CCC(=O)N4CCCCC4)n3n2)CC1,0.5,-0.2,4.5,i,1.0
O=[N+]([O-])c1ccc(Sc2nnnn2-c2ccccc2)c(Cl)c1,-4.5,-15.4,45.1*,i,0.4
CC1(C)Cc2cccc(OCc3ccc(C(=O)Nc4ccc(C(F)(F)F)cc4)cc3)c2O1,·,·,0.0,·,·
COc1ccc(N=C2S/C(=C\c3cc(C)n(C)c3C)C(=O)N2C)cc1,-1.6,-11.9,38.8*,-5.9,-2.5
CCCOCc1ccc(O)c2ncccc12,-15.9,-1.1,53.5*,-0.3,-2.5
CC(=O)c1ccc(-c2cccc(-c3nc4ccccn4c3NC3CCCCC3)c2)cc1,-19.1,12.1,41.1*,i,-3.2
COc1cc2cc3c(N)c(C(=O)Nc4sc(C)c(C)c4C#N)sc3nc2cc1OC,-6.3,-7.6,14.4,-0.7,10.9*
CC1CN(c2ccc([N+](=O)[O-])c3cccnc23)CC(C)N1 (stereo unspecified),-13.3,-42.2,38.3*,13.3,-0.8
Cn1nc(CNC(=O)NCCCc2ccccc2)cc1-c1ccccn1,·,·,12.0,·,·
COc1ccc(-c2noc(-c3cccn(CC(=O)Nc4ccc(C)c(F)c4)c3=O)n2)cc1OC,·,·,-5.0,·,·
O=C(c1nccc2ccccc12)N1CCc2nc3ccc(F)cn3c(=O)c2C1,·,·,-14.0,·,·
O=Nc1c(O)n(Cc2ccc(Cl)cc2)c2ccccc12,-17.2,-3.1,10.1,225.8*,-3.0
NS(=O)(=O)c1ccc(-c2ccc(/C=C3\NC(=S)NC3=O)o2)cc1,-2.3,-3.2,3.0,i,10.0*
CCOc1ccc2nc(N(CCCn3ccnc3)C(=O)c3cccs3)sc2c1,·,·,40.0*,·,·
Cc1cc(C(=O)NCCn2nc(C(F)(F)F)c3c2CCCC3)c(C)o1,·,·,-16.0,·,·
O=C(Oc1c(CN2CCOCC2)cc(Cl)c2cccnc12)c1ccccc1Cl,6.7,0.1,46.9*,-3.3,-3.7
CC(C)c1ccc(C=NNc2ccc(C(=O)O)cc2)cc1,·,·,2.3,·,·
O=C(Nc1ccc(-c2ccn[nH]2)cc1)c1cccc(Oc2ccccn2)c1,·,·,-22.0,·,·
O=C(NCCC(O)c1ccco1)NCc1cccs1 (stereo unspecified),·,·,-3.0,·,·
CCOC(=O)N1CCC(Nc2cc(C)nc3c(-c4ccccc4OC)c(C)nn23)CC1,-2.5,2.7,104.2*,1.0,·
CC(=CC(=O)c1ccccc1)Nc1ccc2c(c1)OCO2,·,·,41.0*,·,·
CCCN1CCCc2cc(CCNS(=O)(=O)c3cc(Cl)ccc3OC)ccc21,·,·,56.0*,·,·
COc1ccccc1N1CCN(S(=O)(=O)c2ccc3c4c(cccc24)C(=O)N3)CC1,2.2,-11.1,35.0*!,-7.1,-1.7
CCn1nc([N+](=O)[O-])c(C(C#N)c2nc3ccccc3n2C)c(Cl)c1=O (stereo unspecified),-17.7,-13.2,23.5,-0.2,1.0
SMILES,PrP UTR inh,PrPC TRFRET,SSB-PriA inh,BH1578 lux ind,FadD28 binding
CCc1cccc2c(C(=O)CN3C(=O)NC(C)(c4cccc5ccccc45)C3=O)c[nH]c12 (stereo unspecified),-22.0,2.2,-11.5,-1.6,19.4*
CCCN1CCCc2cc(CCNC(=O)c3cccc(OC)c3)ccc21,·,·,61.0*,·,·
C=CC(=O)Nc1ccc(N(C)c2ccnc(Nc3ccc(N4CCN(C)CC4)cc3)n2)cc1,45.8,-2.0,44.0*,i,-1.5
O=C(c1csc2nc(-c3ccccc3)cn12)N1CCN(c2ccccc2)CC1,·,·,+,·,·
O=C(NC(Cc1ccccc1)C(=O)O)C1CCN(S(=O)(=O)c2ccccc2C(F)(F)F)CC1 (stereo unspecified),-10.1,0.4,-1.6,-0.6,11.3*
CCOc1ccc(-c2noc(C3CCN(S(=O)(=O)c4ccc(Br)cc4)CC3)n2)cc1,·,·,-20.0,·,·
CCOc1ccc(NS(=O)(=O)c2ccc(Cl)c(N=Nc3c(O)[nH]c(=S)[nH]c3=O)c2)cc1Br,·,6.2,·,-0.3,14.7*
COC(=O)Nc1ccc(S(=O)(=O)Nc2ccc(C)c(N3CCCCC3=O)c2)cc1,·,·,-7.0,·,·
Nc1c(N)c2cccnc2c2ncccc12,·,·,94.9*,·,·
Cc1ccc(Cn2c(O)c(N=O)c3ccccc32)cc1,-17.1,-7.5,3.4,20.1,-1.5
CCN(CC)CCNC(=O)c1c(O)c2cccc3c2n(c1=O)CCC3,-20.8,1.1,-3.5,i,-1.0

# Screens deposited in PubChem by several laboratories.
